Rab9 promoter act: Rab9 promoter activation | actives 2.8% (n = 320,000) | Potency, µM (highest dose often 9.22 µM), for inactives: top-dose activation, negative = inhibition, actives largely listed as activators | AID 485297 | Huh7 Rab9 promoter-luciferase reporter, luminescence, 24 h; further: % of control where 0% means no effect; nearly all actives have a fitted effect of over 60% in size
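Quantitative HTS format; Huh7 Rab9-luciferase reporter cells (1500/well) receive compound 2 h post-plating, incubate 24 h at 37 °C, then get luciferase reagent for 10 min before luminescence reading.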
NPC1 prom act: activates the NPC1 promoter; Huh7 NPC1 promoter luciferase reporter, 24 h; Potency, µM (titrated, usually from 9.22 µM), inactives show at the top dose activation, hits mostly activators; actives 2.4% (n = 320,000); AID 485313; further: % of control where 0% means no effect; nearly all actives have a fitted effect of over 60% in size
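NPC1 promoter–luciferase Huh7 cells; 24 h compound; luminescence.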
ELG1 genotox: induces genotoxicity in HEK293T cells with luciferase-tagged ELG1; Potency, µM (doses to about 46 µM), inactives show top-dose activity change, positive = activation, actives largely listed as activators; HEK293T ELG1-luciferase reporter, luminescence, 16 h; AID 504466; actives 1.3% (n = 330,000); further: % of control where 0% means no effect; nearly all actives have a fitted effect of over 60% in size
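16 hr compound incubation (37 °C, 5% CO2) of HEK293T cells carrying luciferase-tagged ELG1; luciferase then measured by ONE-Glo luminescence after 30 min at RT.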
SMN2 splice enh: increases expression of the SMN2 splice variant; HEK293 SMN2-luciferase splicing reporter, luminescence, 30-36 h; Potency, µM (highest dose often 46.1 µM), inactives show at the top dose activity change, positive = activation, most hits filed as activators; actives 2.8% (n = 210,000); further: % of control where 0% means no effect; nearly all actives have a fitted effect of over 55% in size
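HEK293 cells carry an SMN2 minigene-luciferase reporter in which exon 7 inclusion puts luciferase in frame. Cells were seeded at 2000 cells/well, attached for 10-12 hours, then exposed to compounds for 30-36 hours at 37C before ONE-Glo luminescence.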
FLuc counter: counter-screen for miR-21 project: firefly luciferase inhibitors or activators; P08659; purified FLuc, Km substrates, luminescence inhibition; Potency, µM (series often up to 57.5 µM), for inactives: at the top dose activity change, negative = inhibition, actives largely listed as inhibitors; AID 588342; actives 6.9% (n = 360,000);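 further: plate controls were vehicle for no effect and reference inhibitor for full effect; nearly all actives have a fitted effect of over 55% in size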
Target sequence (P08659 whole entry, looked up): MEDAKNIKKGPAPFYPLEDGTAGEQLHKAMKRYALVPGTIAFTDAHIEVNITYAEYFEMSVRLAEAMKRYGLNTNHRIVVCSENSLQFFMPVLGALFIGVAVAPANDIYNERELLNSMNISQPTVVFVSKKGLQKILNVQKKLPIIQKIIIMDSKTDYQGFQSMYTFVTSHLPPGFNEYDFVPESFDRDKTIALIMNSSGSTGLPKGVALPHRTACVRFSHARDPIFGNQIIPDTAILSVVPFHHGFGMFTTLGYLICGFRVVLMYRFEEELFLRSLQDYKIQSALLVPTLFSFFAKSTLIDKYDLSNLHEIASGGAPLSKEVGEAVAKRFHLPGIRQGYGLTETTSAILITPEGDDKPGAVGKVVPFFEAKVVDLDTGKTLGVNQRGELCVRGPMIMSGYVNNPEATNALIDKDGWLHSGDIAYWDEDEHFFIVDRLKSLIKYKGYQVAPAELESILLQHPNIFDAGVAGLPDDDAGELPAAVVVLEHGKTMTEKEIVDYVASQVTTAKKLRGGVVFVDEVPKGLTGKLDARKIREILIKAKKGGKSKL
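Purified P. pyralis luciferase (10nM final) with 10uM D-luciferin and 10uM ATP (Km levels) in 50mM Tris acetate pH 7.5, 10mM Mg acetate, 0.01% Tween-20, 0.05% BSA; qHTS 6-point titration, ~60 µM downward; luminescence read.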
ELG1 repair inh: inhibitors of ELG1-dependent DNA repair in HEK293T cells. HEK293T ELG1-luciferase reporter, luminescence, 16 h; DNA damage induced by 5-fluorouridine. actives 2.3% (n = 330,000). Potency, µM (doses to about 46.1 µM), inactives show at the highest dose activity change, negative = inhibition, actives largely listed as inhibitors; further: on the % scale 0 is the no-effect control and ±100 the full control effect; nearly all actives have a fitted effect of over 55% in size
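HEK293T cells expressing luciferase-tagged ELG1 (2,000/well) received 5-Fluorouridine plus compound or DMSO for 16 hr at 37 °C. Luciferase was read by ONE-Glo luminescence after 30 min at room temperature.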
* hit, by the source's call; [ ] = remark or other dose. A selection: hits, their analogues and other compounds. The true share with any hit is near 9.2%. The call rests on the fitted dose curve; in most records, active means well fitted curve in the direction sought with a large enough effect; inconclusive means small, poorly fitted or top-dose-only effect, or another doubt; inactive means no such curve, though single readings can be large; an effect the other way counts as inactive or inconclusive. Potency means the concentration at half of the fitted maximal effect.

What do the screens show for `CC(C)(C)Nc1nc(Cl)nc(Nc2ccccc2)n1`?
Rab9 promoter act: inconclusive; NPC1 prom act: inconclusive; ELG1 genotox: inconclusive; FLuc counter: 7.57µM*; ELG1 repair inh: inconclusive

How did N#Cc1cn(-c2ccccc2)nc1-c1cc2ccccc2oc1=O do in these assays?
Rab9 promoter act: -1.0%; NPC1 prom act: 12.9%; ELG1 genotox: inconclusive; FLuc counter: 0.1%; ELG1 repair inh: inconclusive

Results for Cn1nc(C(=O)N2CCN(c3ccc([N+](=O)[O-])cc3)CC2)c2c1-c1ccccc1S(=O)(=O)C2 ?
Rab9 promoter act: -13.7%; NPC1 prom act: -4.4%; ELG1 genotox: 6.1%; FLuc counter: -0.9%; ELG1 repair inh: -3.1%

What do the screens show for `CCC1CCc2sc(C(=O)N3CCCN(C)CC3)cc2C1` (stereo unspecified)?
Rab9 promoter act: 9.1%; NPC1 prom act: 2.2%; ELG1 genotox: 10.7%; FLuc counter: -0.8%; ELG1 repair inh: inconclusive

Results for Cc1cccc(C(=O)N2CCc3cc(-c4csc(NC(=O)CN5CCCC5)n4)ccc32)c1 ?
Rab9 promoter act: -1.8%; NPC1 prom act: -3.0%; ELG1 genotox: -23.2%; FLuc counter: inconclusive; ELG1 repair inh: inconclusive

Results for Cc1c(C)c2ccc(OCC(=O)c3ccccc3)cc2oc1=O ?
Rab9 promoter act: 3.55µM*; NPC1 prom act: 2.24µM*; ELG1 genotox: inconclusive; FLuc counter: inconclusive; ELG1 repair inh: inconclusive

Results for CCC(C)(C)n1nnnc1CN1CCN(C(c2ccccc2)c2ccccc2)CC1 ?
Rab9 promoter act: -1.3%; NPC1 prom act: -3.8%; ELG1 genotox: -12.8%; SMN2 splice enh: -29.7%; FLuc counter: -2.0%; ELG1 repair inh: 20.6µM*

Results for COc1ccc(Nc2nc(NCc3ccco3)nc(N/N=C/c3ccccc3)n2)cc1 ?
Rab9 promoter act: -2.1%; NPC1 prom act: 4.2%; ELG1 genotox: -7.5%; SMN2 splice enh: -7.1%; FLuc counter: inconclusive; ELG1 repair inh: 2.59µM*

Results for CCC(C)(C)NS(=O)(=O)c1cc(CN2C(=O)c3cccnc3C2=O)ccc1OC ?
Rab9 promoter act: 0.1%; NPC1 prom act: -6.2%; ELG1 genotox: -0.1%; FLuc counter: 0.6%; ELG1 repair inh: 13.8%

How did CCCCNc1nc(C)nc2c1nc(-c1ccccc1)n2CCCN1CCCCC1C (stereo unspecified) do in these assays?
SMN2 splice enh: -10.0%

How did Cc1cc(Cl)ccc1OCC(=O)Nc1cccnc1 do in these assays?
Rab9 promoter act: -6.5%; NPC1 prom act: 5.1%; ELG1 genotox: inconclusive; FLuc counter: 13.5µM*; ELG1 repair inh: inconclusive

How did Cc1ccc(N=Nc2c(C)[nH][nH]c2=O)c(C)c1 do in these assays?
Rab9 promoter act: 22.5%; NPC1 prom act: 3.1%; ELG1 genotox: inconclusive; SMN2 splice enh: 16.4%; FLuc counter: 7.57µM*; ELG1 repair inh: 18.0%

Results for Nc1c(C(=O)Nc2ccc(Cl)c(C(=O)O)c2)sc2nc3c(cc12)CCCC3 ?
Rab9 promoter act: inconclusive; NPC1 prom act: inconclusive; ELG1 genotox: 15.5%; FLuc counter: 2.69µM*; ELG1 repair inh: inconclusive

How did O=C(O)COc1ccc(/C=C/c2ccc3cccc([N+](=O)[O-])c3n2)cc1 do in these assays?
Rab9 promoter act: -0.5%; NPC1 prom act: 9.9%; ELG1 genotox: 10.1%; SMN2 splice enh: 24.3%; FLuc counter: 2.69µM*; ELG1 repair inh: 22.0%

What do the screens show for `Cc1oc(-c2ccc(Cl)cc2)nc1CN1CCCC(C(=O)NCc2ccccn2)C1` (stereo unspecified)?
Rab9 promoter act: -1.5%; NPC1 prom act: -0.1%; ELG1 genotox: -2.7%; SMN2 splice enh: -11.7%; FLuc counter: 2.4%; ELG1 repair inh: inconclusive

What do the screens show for `CCC(CC)c1nn2c(=O)cc(COc3ccc(NC(=O)c4ccccc4Cl)cc3)nc2s1`?
SMN2 splice enh: -6.2%; FLuc counter: -15.2%
